The values below come from PubChem BioAssay (Tox21).

Records with an inconclusive call do not appear. A call without a number means that no potency is given here. Active and inactive are the calls of the source. Calls come from the whole dose curve; as a rule, active = well fitted cell-killing curve with a large enough effect in the repeat runs; inconclusive = weak or mixed curves, or effect the other way; inactive = flat fitted curve, though single readings scatter.
Potency is the fitted concentration of half-maximal effect.

This experiment can be described thus: Nuclear factor erythroid 2-related factor 2/antioxidant responsive element (Nrf2/ARE) small molecule agonists: qHTS cell viability counter screen in human keratinocytes (AID 1919968). Note: nearly all actives have a fitted effect of over 55% in size. The note with it: KeratinoSens HaCaT ARE cells viability, CellTiter-Fluor, 24 h; series mostly up to 92.4 µM. The text has this: U.S. Tox21 Program National Center for Advancing Translational Sciences [NCATS] Division of Preclinical Innovation [DPI] U.S. Environmental Protection Agency [EPA] National Institutes of Environmental Health Sciences [NIEHS] National Toxicology Program [NTP] U.S. Food and Drug Administration [FDA] Tox21 Assay Overview: Oxidative stress has been implicated in the pathogenesis of a variety of diseases ranging from cancer to neurodegeneration. The antioxidant response element (ARE) signaling pathway plays an important role in the amelioration of oxidative stress. The KeratinoSens (Givaudan, Switzerland) is an in vitro test method which quantifies luciferase induction as a measure of activation of Keap1-Nrf2-antioxidationt/electrophile response element (ARE) dependant pathway in HaCaT human keratinocytes stably transfected with a selectable plasmid. The KeratinoSens assay is a cell-based assay with a reporter cell line to detect potential skin sensitizers by their ability to induce the Nrf2/ARE-response. The activation of the report gene under culture conditions can be detected by ONE-Glo Luciferase Assay System (Promega, Madison, WI). This cell line has been used to screen the Tox21 10K compound library to identify agonists that induce oxidative stress. The cytotoxicity of the Tox21 compound library against the KS-ARE cell line was tested in parallel by measuring the cell viability using CellTiter- Fluor assay system (Promega, Madison, WI) in the same wells.
Tox21 Assay Protocol Summary: HaCaT derived cell line KeratinoSens were dispensed at 1,500 cells/5uL/well in 1536-well white wall/solid bottom plates using a Multidrop Combi (ThermoFisher Scientific, Waltham, MA) dispenser. After the assay plates were incubated at 37 C/5% CO2 for 5 h, 23 nL of compounds dissolved in DMSO, positive controls or DMSO only was transferred to the assay plate by a pintool workstation (Kalypsys, San Diego, CA). The plates were incubated at 37 C/5% CO2 for 23 h, followed by addition of 1uL/well of CellTiter-Fluor reagent into the assay plates using a Flying Reagent Dispenser (Aurora Discovery, San Diego, CA) for cell viability readout that measures cytotoxicity. After 1 h incubation at 37 C/5% CO2 the fluorescence intensity was measured using a ViewLux (PerkinElmer, Shelton, CT) plate reader.
In general terms: Quantitative high-throughput screening tests each substance at several concentrations.
Consider `c1ccc(CN(Cc2ccccc2)Cc2ccccc2)cc1`, for which the Potency result is “inactive”.

Take `CCC(C)OC(=O)N1CCCCC1CCO` (stereo not given): the Potency entry was “inactive”.

In the case of `CCOC(C)OCC`, the Potency entry is “inactive”.

Take `CC(C)=CC(C)(C)C`: the Potency entry is “inactive”.

In the case of `CN(C)C(=O)Oc1cccc([N+](C)(C)C)c1`, the Potency entry was “inactive”.

`CC(C)(C)C1CCC(CC2=C(O)c3ccccc3C(=O)C2=O)CC1` (stereo not given): the Potency was 29.8 µM (active).

With `SC1CCCC1`, the Potency entry was “inactive”.

In the case of `CC(=O)OC(C)OC(=O)C(C)c1ccc(-c2ccccc2)c(F)c1` (stereo not given), the Potency result is “inactive”.

For `N#Cc1nc(Cl)c(Cl)c(Cl)c1Cl`, the Potency is 6.11 µM (active).

For `CN(C(=O)CN(CCO)CC(=O)N(C)C(C)(C)Cc1ccccc1)C(C)(C)Cc1ccccc1`, the Potency entry was “inactive”.

Regarding `O=C(OCCOCCOCCOC(=O)c1ccccc1)c1ccccc1`, the Potency entry was “inactive”.

`CCN(CC)CCNC(=O)c1c(C)[nH]c(/C=C2\C(=O)Nc3ccc(F)cc32)c1C`: the Potency was 29.8 µM (active).

With `OCCCCCCCCCCCCBr`, the Potency entry is “inactive”.

Regarding `CC(O)C1CCCCC1` (stereo not given), the Potency entry is “inactive”.

Consider `CC(=O)OCCC(C)CC(C)(C)C` (stereo not given), for which the Potency result is “inactive”.

Turning to `O=C1CCCCCCCCCCCCCCO1`, the Potency result was “inactive”.

As to `CCCOC(OCCC)OCCC`, the Potency result is “inactive”.

With `NC(=O)c1ccccc1`, the Potency entry was “inactive”.

On to `CCCC(CC)c1ccccc1` (stereo not given), for which the Potency entry was “inactive”.

With `O=C1CCCc2c1cc1ccc3cccc4ccc2c1c34`, the Potency result is “inactive”.

As to `CCOc1nc2cccc(C(=O)OC(C)OC(=O)OC3CCCCC3)c2n1Cc1ccc(-c2ccccc2-c2nn[nH]n2)cc1` (stereo not given), the Potency was 48.5 µM (active).

As for `CN(C)c1ccc(C2(c3ccc(N(C)C)cc3)OC(=O)c3cc(N(C)C)ccc32)cc1`, the Potency result was “inactive”.

As to `CCC(CC)CO`, the Potency result is “inactive”.

In the case of `Cc1c(C(=O)O)cccc1[N+](=O)[O-]`, the Potency result was “inactive”.

For `O=C(c1ccccc1)c1ccc(O)cc1O`, the Potency entry is “inactive”.

Regarding `O=C1CCCCCO1`, the Potency result was “inactive”.

Turning to `CC(C)(c1ccc(Oc2ccc(N)cc2)cc1)c1ccc(Oc2ccc(N)cc2)cc1`, the Potency was 38.6 µM (active).

For the compound `CC1=CC(C)C(C=O)C(C)C1` (stereo not given), the Potency entry is “inactive”.

With `CC1CCC(CO)CC1` (stereo not given), the Potency result was “inactive”.

For the compound `COC(=O)c1ccccc1OC`, the Potency result is “inactive”.

With `COc1nccnc1NS(=O)(=O)c1ccc(N)cc1`, the Potency entry is “inactive”.

Turning to `C[C@H](CS)C(=O)N1CCC[C@H]1C(=O)O`, the Potency entry was “inactive”.

In the case of `Nc1ccc(Oc2ccc(N)c(N)c2)cc1`, the Potency result is “inactive”.

`C=CC(=O)OCCn1c(=O)n(CCOC(=O)C=C)c(=O)n(CCOC(=O)C=C)c1=O`: the Potency is 30.6 µM (active).

With `CC1=Nc2ccc3ccccc3c2C1(C)C`, the Potency result is “inactive”.

Turning to `CCCCNc1ccc(C(=O)OCCOCCOCCOCCOCCOCCOCCOCCOCCOC)cc1`, the Potency result is “inactive”.

With `O=C=Nc1ccc(Cl)c(Cl)c1`, the Potency entry is “inactive”.

In the case of `NC(CSCC(=O)O)C(=O)O` (stereo not given), the Potency result was “inactive”.

`O=C1c2ccccc2C(=O)N1CCc1noc(-c2ccc(CN3CCCCCC3)s2)n1`: the Potency result is “inactive”.

Turning to `CCCCC=O`, the Potency result was “inactive”.
